Shown are actives, neighbours in structure and some others; about 2.4% of the full set was active somewhere.
Pol iota inh: qHTS for Inhibitors of Polymerase Iota. DNA polymerase iota (Homo sapiens), Q9UNA4. Pol iota fluorescent replication assay, 10 min. Potency, µM (top dose mostly 115 µM), for inactives: at the highest dose activity, negative = inhibition, hits mostly inhibitors. 390,000 tested, 1% active
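Pol iota at 10 nM preincubated 15 min with compounds at room temperature; reaction started with fluorescent substrate, 50 nM final. Fluorescence read kinetically at 0 and 10 min; buffer-only wells as negative control.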
WRN inhibitor: qHTS for Inhibitors of WRN Helicase; Bifunctional 3'-5' exonuclease/ATP-dependent helicase WRN (Homo sapiens), Q14191; WRN helicase unwinding, fluorescent forked duplex, kinetic; Potency, µM (doses to about 114 µM), inactives show at the top dose activity change, negative = inhibition, actives largely listed as inhibitors; 360,000 tested, 0.46% active; AID 651768, 2012; further: on the % scale 0 is the no-effect control and ±100 the full control effect; nearly all actives have a fitted effect of over 55% in size
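Enzyme (20 nM final) and test compound sit together 15 min at room temperature before substrate addition. Substrate is a single-forked duplex oligonucleotide (100 nM) labelled with fluorophore and quencher, with 2 mM ATP; helicase unwinding raises red fluorescence, read kinetically.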
Pol kappa inh: qHTS for Inhibitors of Polymerase Kappa | DNA polymerase kappa (Homo sapiens), Q9UBT6 | purified Pol kappa, fluorescent DNA synthesis assay, 10 min | Potency, µM (titrated, usually from 107 µM), inactives show at the top dose activity, negative = inhibition, actives largely listed as inhibitors | 400,000 tested, 0.53% active | AID 588579, 2011; further: on the % scale 0 is the no-effect control and ±100 the full control effect
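Kinetic fluorescence readout at 0 and 10 min followed reaction start with substrate at 50 nM final. Beforehand, enzyme (10 nM Pol kappa) stood 15 min with compound at room temperature; buffer-only wells were negative controls.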
POLB inh: qHTS Assay for Inhibitors of DNA Polymerase Beta. 340,000 tested, 1.3% active. Potency, µM (doses to about 114 µM), inactives show at the top dose activity change, negative = inhibition, actives largely listed as inhibitors. P06746. AID 485314, 2010. Pol beta primer extension/strand displacement, fluorescence kinetic; further: on the % scale 0 is the no-effect control and ±100 the full control effect
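Pol beta (10 nM) and compounds were preincubated 15 min at room temperature, then 50 nM substrate (final) started primer extension/strand displacement. Reads were taken at 0 and 10 min; concentration-response data were fitted to a four-parameter Hill equation.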
FEN1 inh: qHTS Assay for the Inhibitors of Human Flap endonuclease 1 (FEN1); P39748; Recombinant FEN1 flap cleavage, fluorescence, 15 min; Potency, µM (titrated, usually from 114 µM), inactives show at the highest dose activity change, negative = inhibition, most hits filed as inhibitors; 390,000 tested, 0.35% active; further: on the % scale 0 is the no-effect control and ±100 the full control effect; nearly all actives have a fitted effect of over 65% in size
Target sequence (P39748 whole entry, looked up): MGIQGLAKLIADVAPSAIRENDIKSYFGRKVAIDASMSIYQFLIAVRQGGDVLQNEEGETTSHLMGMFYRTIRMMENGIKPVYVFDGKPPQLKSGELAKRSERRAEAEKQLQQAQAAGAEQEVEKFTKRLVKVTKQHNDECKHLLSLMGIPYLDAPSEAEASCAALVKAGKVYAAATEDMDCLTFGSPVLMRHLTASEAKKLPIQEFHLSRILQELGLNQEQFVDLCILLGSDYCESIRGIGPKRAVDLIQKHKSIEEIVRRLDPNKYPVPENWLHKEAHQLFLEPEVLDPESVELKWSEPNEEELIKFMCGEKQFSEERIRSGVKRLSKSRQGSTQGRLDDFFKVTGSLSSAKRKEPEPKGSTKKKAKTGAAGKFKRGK
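With each library titrated from low to high concentration, compounds met 10 nM FEN1 for 15 min at room temperature before 50 nM substrate was added; readings at 0 and 15 min fed four-parameter Hill curve fits.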
POLH inh: qHTS for Inhibitors of Polymerase Eta. 390,000 tested, 1.2% active. DNA polymerase eta (Homo sapiens), Q9Y253. Potency, µM (doses to about 114 µM), for inactives: at the top dose activity change, negative = inhibition, usual class: inhibitors. recombinant Pol eta, fluorescent DNA replication assay. AID 588591, 2011; further: on the % scale 0 is the no-effect control and ±100 the full control effect
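Pol eta at 10 nM preincubated with compounds 15 min at room temperature; reaction started with fluorescent substrate (50 nM final) and read kinetically at 0 and 10 min.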
Active calls of the source: *; ? = inconclusive; · = not tested or not shown; ! = a repeat was not active; [ ] = another dose, or the depositor's remark. The call rests on the fitted dose curve; in most records, active means well fitted curve in the direction sought with a large enough effect; inconclusive means small, poorly fitted or top-dose-only effect, or another doubt; inactive means no such curve, though single readings can be large; an effect the other way counts as inactive or inconclusive. Potency means the concentration at half of the fitted maximal effect.

SMILES	Pol iota inh	WRN inhibitor	Pol kappa inh	POLB inh	FEN1 inh	POLH inh
O=C(O)c1ccc(COc2ccc3ccccc3c2)o1	?	1%	4%	7%	18%	1%
COc1ccc(CNC(=O)CN2C(=O)COc3ccc(S(=O)(=O)Nc4ccccc4)cc32)cc1	-3%	·	-10%	0%	-15%	-4%
COc1cc2nc(Cl)nc(NC3CCN(C)CC3)c2cc1OC	7%	·	9%	·	?	·
O=C(Nc1ccc(-c2nnc(-c3ccccc3)o2)cc1)C(F)(F)F	5%	-2%	-16%	29%	-1%	10%
O=C(COc1ccc(/C=N/NC(=O)c2cc3ccccc3o2)cc1Br)Nc1ccccc1	?	-15%	-5%	5.6µM*	?	0.89µM*
c1cnc2c(c1)ccc1cccnc12	-6%[58.9 µM]	-6%	-5%[60.1 µM]	10%[57.1 µM]	?	1%[57.1 µM]
CC(C)(C)n1ncc2c(=O)n(Cc3cccc(C(F)(F)F)c3Cl)cnc21	6%	·	-15%	·	-23%	·
CCCCOCC1CN(c2ccccc2)C(=O)CS1 (stereo unspecified)	0%	-7%[11.6 µM]	-8%	?	13%	20µM*
CCOC(=O)c1cc(-c2ccc(C)cc2)n(CCC(=O)Nc2ccc(OC)c(OC)c2)c1C	21%	·	-20%	0%	-25%	?
Cc1nc(N=Nc2cc(S(=O)(=O)O)ccc2S(=O)(=O)O)c(COP(=O)(O)O)c(C=O)c1O	·	·	2µM*	·	·	·
CCN(CC)c1ccc(/C=C/c2ccc3ccc(OC)cc3[n+]2CC)cc1	?	56µM*	-2%	-24%	35µM*	-22%
C=CCSC1=N/C(=C\c2cc(OCC)c(OC(C)=O)c([N+](=O)[O-])c2)C(=O)S1	20µM*	16%	32µM*	20µM*	56µM*	?
CCOC(=O)c1cccc(NC(=O)N2CC(CC)Oc3ccccc32)c1 (stereo unspecified)	36%	·	3%	4%	-2%	-18%
COc1cccc(Cn2c(=O)c(-c3cccs3)nc3cnc(N(C)C)nc32)c1	·	·	0%[60.1 µM]	·	·	·
COc1cccc(NC(=O)CSc2cc(C)c3ccccc3n2)c1	36%	·	1%	-1%	8%	·
O=C(O)CN1C(=O)/C(=C/C=C/c2ccccc2)SC1=S	?	-1%	-39%	-23%	-1%	-22%
CCn1c(SCC(=O)Nc2nccc(C)n2)nc2ccccc21	?	-19%	-5%	79µM*	2%	-21%
CCOc1ccccc1N(C)C(=O)c1sc2nc3n(c(=O)c2c1C)CCCC3	11%	·	-25%	-12%	16%	-10%
O=C(NCCc1ccc(Cl)cc1)C1COc2ccccc2O1 (stereo unspecified)	50µM*	5%[11.6 µM]	-19%	-29%	37%	-13%
CC1C(=O)N(Cc2cn(Cc3ccco3)nn2)CCS(=O)(=O)N1Cc1ccc(-c2ccncc2)cc1 (stereo unspecified)	·	2%[11.6 µM]	·	·	·	50µM*
COc1ccccc1N1CCN(C(=O)C(C)CS(=O)(=O)c2ccc3c(c2)NC(=O)CS3)CC1 (stereo unspecified)	10%	-7%	-4%	8.9µM*	-7%	-9%
O=C1C(C=NCc2ccncc2)=C(O)c2ccccc21	5%	-1%	-4%	-17%	-2%	12%
CSc1nc2c(c(=O)n1Cc1ccccc1)SC(C)C2 (stereo unspecified)	-6%	-13%	-2%[60.1 µM]	-26%	-12%	-1%
CCCCCC#CCC#CCC#CCC#CCCCC(=O)O	·	·	10µM*!	1.1µM*	·	·
CC1CCN(C(=O)Cn2cc(SCc3cccc(F)c3)c3ccccc32)CC1	6%	·	-6%	8%	-20%	3%
SMILES	Pol iota inh	WRN inhibitor	Pol kappa inh	POLB inh	FEN1 inh	POLH inh
Cc1ccc(-c2cc(C(=O)NCc3cnn(C)c3)c3cc(Br)ccc3n2)cc1	-29%	-15%	-7%	-2%	7%	79µM*
COc1ccc(Cl)cc1NC(=O)CSc1nnc2[nH]c(=O)cc(-c3ccccc3)n12	1%	·	-2%[60.1 µM]	6%	-16%	89µM*
COc1cc(C2c3c(oc4ccc(F)cc4c3=O)C(=O)N2Cc2ccc3c(c2)OCO3)ccc1O (stereo unspecified)	-24%	·	-5%	-22%	2%	6%
CCn1c(=O)c2cc(C(=O)N3CCN(c4cccc(OC)c4)CC3)sc2c2ccccc21	9%	·	-8%	1%	-9%	-18%
CC(C)c1ccc(NC(=O)Cn2c(=O)n(CCc3ccccc3)c(=O)c3ccccc32)cc1	12%	·	1%	18%	-6%	-12%
CC1(C)CC(=O)C2=C(C1)OC(N)=C(C#N)C2c1ccc[nH]1 (stereo unspecified)	28µM*	-13%[57.1 µM]	79µM*	20µM*	8%	-15%
Cc1cc(C(=O)OCC(=O)NC2CCS(=O)(=O)C2)c2ccccc2n1 (stereo unspecified)	158%	5%	5%	2%	4%	-21%
O=C1C=C(Nc2ccccc2)c2ccccc2C1=O	22µM*	3%[11.6 µM]	2%	-2%	-9%	?
COc1cccc(/C=N\NC(=O)c2ccc(Cn3cc(Br)c([N+](=O)[O-])n3)o2)c1O	-7%	-18%	-12%	40µM*	-13%	-11%
COc1ccc(C2=CC3=C(Br)C(=O)C(C)(O)C(=O)C3=CO2)cc1 (stereo unspecified)	?	?	?	40µM*	-29%	?
Cc1ccc(-c2nnc3c4ccccc4c(C)nn23)cc1NC(=O)CN1CCOCC1	·	·	·	-3%	·	·
COC(=O)c1c(NC(=O)c2ccccc2)sc(C(N)=O)c1C	89µM*	-5%[11.6 µM]	-6%	14%	1%	-16%
O=C(CSc1nnc(-c2ccc(OC(F)F)cc2)o1)NC(=O)NCc1ccco1	79µM*	-11%[11.6 µM]	-29%	45µM*	6%	?
O=c1cc(O)nc(SCc2ccccc2)n1-c1ccccc1	?	-16%	?	14%	-16%	-9%
Cc1ccc(-c2csc(NC(=O)c3ccc(Br)cc3)c2C(=O)O)cc1	24%	-18%	1%	20%	11%	50µM*
COc1ccc(N=C2NC(=O)/C(=C/c3ccc(O)c(OC)c3)S2)cc1	?	?	-29%	40µM*	?	?
C/C(N)=C(/C#N)C(=O)CSc1nnc(Nc2cccc(C)c2C)s1	?	-5%[11.6 µM]	-32%	-40%	3%	-4%
Oc1c(/C=C/C=C/C=Nc2ccccc2)sc(=S)n1Cc1ccccc1	25µM*	-30%	79µM*	-58%	-16%	?
COc1ccc(-c2nc3n(n2)C(c2ccccc2OC)C(C(=O)Nc2cccnc2)=C(C)N3)cc1 (stereo unspecified)	8%	·	-2%	0%	3%	-1%
